Experiment [1] is described as follows: resazurin metabolic signal in HepG2 cells – cell-based, resazurin fluorescence, 24 h, PK04 Diversity Set, profiling panel (AID 1172). Also: test concentration not given here. The conditions noted are these: HepG2 viability, higher = more signal. For orientation: The colour change of resazurin is a common sign of viable cells or microbes.
Experiment [2] is described as follows: budding yeast growth changes without added modifier – OD600, strain BY4716, 24 h, basal condition, primary screen (AID 1173). The conditions noted are these: S. cerevisiae BY4716 growth, OD600, 24 h; higher = more signal, called active from +8 up or from −8 down.
The nature of experiment [3]: viability profiling in MM1S myeloma cells – cell-based, resazurin fluorescence, basal, 24 h, PK04 Diversity Set, profiling panel (AID 1174).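 Also: MM1S multiple myeloma cell line; test concentration not given here.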 The note with it: higher = more signal, called active from +8 up or from −8 down.
The target of experiment [4] is Dihydroorotate dehydrogenase (quinone), mitochondrial (Plasmodium falciparum (isolate 3D7)) (UniProt Q08210). Nature of the experiment: inhibition of P. falciparum DHODH – biochemical, C-terminal His tag, absorbance 600 nm, primary screen (AID 1175).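 Also: recombinant parasite enzyme with a five histidine tag at its C terminus; test concentration not given here.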 The conditions noted are these: PfDHODH enzyme, DCIP absorbance 600 nm; higher = more signal, called active from +8 up or from −8 down.
Chain of Dihydroorotate dehydrogenase (quinone), mitochondrial (Plasmodium falciparum (isolate 3D7)) (Q08210 whole entry, looked up): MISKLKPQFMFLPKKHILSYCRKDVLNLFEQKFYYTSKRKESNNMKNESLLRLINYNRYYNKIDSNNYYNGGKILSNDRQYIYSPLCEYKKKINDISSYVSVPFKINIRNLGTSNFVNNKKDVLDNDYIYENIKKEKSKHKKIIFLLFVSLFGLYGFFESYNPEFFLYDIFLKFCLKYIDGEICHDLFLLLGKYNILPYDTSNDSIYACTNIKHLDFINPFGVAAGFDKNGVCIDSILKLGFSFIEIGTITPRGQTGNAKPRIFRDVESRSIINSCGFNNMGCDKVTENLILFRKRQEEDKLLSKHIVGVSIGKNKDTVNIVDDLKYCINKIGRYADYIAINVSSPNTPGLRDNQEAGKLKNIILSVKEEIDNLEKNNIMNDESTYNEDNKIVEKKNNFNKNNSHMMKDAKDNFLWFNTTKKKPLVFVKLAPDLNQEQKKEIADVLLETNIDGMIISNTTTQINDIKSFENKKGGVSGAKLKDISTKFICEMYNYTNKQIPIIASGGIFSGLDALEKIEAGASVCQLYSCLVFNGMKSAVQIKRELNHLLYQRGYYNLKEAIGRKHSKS

The nature of experiment [5]: inhibition of PAO1 biofilm formation – strain PAO1, LB-PBS medium, absorbance 600 nm, primary screen (AID 1176). Also: test concentration not given here. The note with it: P. aeruginosa PAO1 growth/biofilm, A600, 12 h; higher = more signal.
A short description of experiment [6]: growth modulation of vineyard yeast isolate – strain RM11-1a, OD600, basal, 24 h, primary screen (AID 1177).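 Also: cultures grown under basal conditions with no added stressor; test concentration not given here.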 The conditions noted are these: S. cerevisiae RM11-1a growth, OD600, 24 h; higher = more signal, called active from +8 up or from −8 down.
Experiment [7] is described as follows: growth of efflux-deficient E. coli DRC39 – strain DRC39, OD650, 24 h, E. coli filamentation inducers, primary screen (AID 1178).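 Also: growth measured as culture turbidity by optical density at 650 nm; test concentration not given here.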 The conditions noted are these: E. coli DRC39 acrAB, higher = more signal, called active from +8 up or from −8 down.
Experiment [8] is described as follows: growth of efflux-deficient E. coli DRC39 – strain DRC39, OD650, 48 h, E. coli filamentation inducers, primary screen (AID 1179).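 Also: screen aims at cell division blockers that make cells filament.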 The conditions noted are these: E. coli DRC39 delta-acrAB growth, higher = more signal, called active from +8 up or from −8 down.
A short description of experiment [9]: viability profiling in RPMI8226 myeloma cells – cell-based, resazurin fluorescence, basal, 24 h, PK04 Diversity Set, profiling panel (AID 1180).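 Also: RPMI8826 multiple myeloma cell line at 5000 cells per well; test concentration not given here.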 The note with it: higher = more signal.
Experiment [10] concerns the target E3 ubiquitin-protein ligase XIAP (Homo sapiens) (UniProt P98170). Nature of the experiment: small molecules binding XIAP protein – biophysical, small-molecule microarray, fluorescence 635 nm, primary screen (AID 1181).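 Also: score merges 667 nm emission and signal to noise over triplicate slides.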 The conditions noted are these: higher = more signal.

Molecules are shown by their SMILES. Activity calls are given as the source filed them. Unless noted, no rule for the calls is given here.

Results on 14 molecules are retold here after PubChem BioAssay.

Chain of E3 ubiquitin-protein ligase XIAP (Homo sapiens) (P98170 whole entry, looked up): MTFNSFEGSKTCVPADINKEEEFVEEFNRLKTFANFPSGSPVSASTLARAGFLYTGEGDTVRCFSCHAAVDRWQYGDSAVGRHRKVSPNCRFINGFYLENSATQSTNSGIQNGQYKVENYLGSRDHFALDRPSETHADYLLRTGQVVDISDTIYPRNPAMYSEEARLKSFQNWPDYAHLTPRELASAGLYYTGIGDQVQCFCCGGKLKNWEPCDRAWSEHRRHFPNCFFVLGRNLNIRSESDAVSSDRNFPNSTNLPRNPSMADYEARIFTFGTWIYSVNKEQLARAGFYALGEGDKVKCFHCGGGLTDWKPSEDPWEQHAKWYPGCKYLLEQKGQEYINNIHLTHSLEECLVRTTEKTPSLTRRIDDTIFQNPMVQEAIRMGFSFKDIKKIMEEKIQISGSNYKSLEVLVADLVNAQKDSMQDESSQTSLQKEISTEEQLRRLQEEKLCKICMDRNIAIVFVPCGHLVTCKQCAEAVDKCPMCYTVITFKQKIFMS

For `CC(C)CON=C1C[C@@H](O)[C@@H](O)[C@@H]2[C@@H]3C(=O)N(Cc4ccccc4)C(=O)[C@@H]3CC[C@H]12`, the z-score in experiment [1] was 0.0344; in experiment [2], -1.11 (inactive); in experiment [3], 1.15 (inactive); in [5], 0.92 (inactive); in experiment [6], -1.17 (inactive); in [7], 0.68 (inactive). Further, the z-score in experiment [8] is -1.08 (inactive); in [9], 0.851. The composite z-score in experiment [4] was -0.451 (inactive); in [10], -0.0436.
In the case of `COC(=O)[C@H](C)NC(=O)CCC1CC(OC(=O)NCCc2ccc(F)cc2)CC2(CCCC(COC(=O)NCc3ccccc3)O2)O1` (stereo not given in full), the z-score was 0.445 in experiment [1]; 1.45 (inactive) in experiment [2]; 1.05 (inactive) in experiment [3]; 0.119 (inactive) in experiment [5]; 1.02 (inactive) in experiment [6]; 0.0734 (inactive) in experiment [7]. Moreover, the z-score is -0.445 (inactive) in experiment [8] and 1.07 in experiment [9]. In addition, the composite z-score is 0.152 (inactive) in experiment [4] and -0.0601 in [10].
Take `CC(=O)OC[C@H]1O[C@H](CC=NOC(C)CN2CCCc3nc(C)c(C)cc32)C=C[C@@H]1OC(C)=O` (stereo not given in full): the z-score in experiment [1] was -0.368; in experiment [2] it was -0.494 (inactive); in experiment [3], 0.161 (inactive); in [5], -0.373 (inactive); in experiment [6], 0.634 (inactive); in [7], 0.603 (inactive). For the same molecule, the z-score in experiment [8] is -0.147 (inactive); in experiment [9], 0.12. In addition, the figures for the composite z-score in [4] and in experiment [10] were 0.159 (inactive) and 0.145, respectively.
On to `CO[C@@H]1[C@H](O)CO[C@H]1C=Cc1ccccc1`, for which the z-score is -1.01 in experiment [1]; -1.05 (inactive) in experiment [2]; 0.841 (inactive) in experiment [3]; -0.859 (inactive) in experiment [5]; -0.113 (inactive) in [6]; -0.442 (inactive) in [7]. Further, the z-score in [8] was 0.207 (inactive); in [9] it was 0.941. For the same molecule, the figures for the composite z-score in experiment [4] and in [10] were 0.295 (inactive) and -0.123, respectively.
`CC=CC1=C(CO)[C@H](O)[C@H]2O[C@H]2[C@@H]1O`: the z-score is -0.504 in experiment [1]; -0.299 (inactive) in experiment [2]; 0.133 (inactive) in [3]; -0.102 (inactive) in experiment [5]; 0.39 (inactive) in experiment [6]; 0.615 (inactive) in experiment [7]. Also, the z-score in experiment [8] was -0.442 (inactive); in [9], 0.694. In addition, the composite z-score in [4] was 0.781 (inactive); in [10], -0.204.
As to `C=CC[C@@H]1C=C[C@H](ON=C(C)CCN2CCCc3nc(C)c(C)cc32)[C@@H](CO)O1`, the z-score in [1] is 0.394; in experiment [2] it was 0.529 (inactive); in experiment [3], -0.0956 (inactive); in [5] it was 0.936 (inactive); in experiment [6], 0.662 (inactive); in experiment [7], 0.382 (inactive). The z-score in experiment [8] is -0.0088 (inactive); in experiment [9], -0.0021. For the same molecule, the composite z-score in [4] was -0.267 (inactive); in experiment [10], 1.07.
As for `COC(=O)C(C(=O)OC)C1CCCC(=O)C1` (stereo not given), the z-score in experiment [1] was -0.598; in experiment [2], -0.272 (inactive); in experiment [3] it was -1.14 (inactive); in experiment [5] it was -0.482 (inactive); in experiment [6], 0.386 (inactive); in experiment [7], -1.37 (inactive). Further, the z-score in [8] was -0.561 (inactive); in experiment [9], -0.53. Moreover, the composite z-score in [4] was 0.437 (inactive); in experiment [10], -0.34.
Regarding `COC(=O)[C@@H]1CC[C@H](C)[C@@H](c2ccc(Br)cc2)N1`, the z-score in experiment [1] is 0.138; in experiment [2] it was 0.86 (inactive); in [3], 0.176 (inactive); in experiment [5] it was 0.119 (inactive); in experiment [6], 1.27 (inactive); in experiment [7], 0.45 (inactive). Besides, the values for the z-score in experiment [8] and in experiment [9] were -0.836 (inactive) and 0.279, respectively. Moreover, the composite z-score in experiment [4] is 0.496 (inactive); in experiment [10], 1.27.
For `CON(C)C(=O)c1nnc2c(n1)[nH]c1ccccc12`, the z-score in experiment [1] is -0.244; in [2] it was 0.304 (inactive); in experiment [3], 0.322 (inactive); in experiment [5] it was 0.131 (inactive); in [6], -0.915 (inactive); in experiment [7], 0.593 (inactive). Also, the z-score in experiment [8] was 0.572 (inactive); in experiment [9], 0.492. Moreover, the composite z-score in experiment [4] is -0.306 (inactive); in experiment [10], 0.273.
Take `COc1ccc(COC(=O)NN=C2C[C@@H](O)[C@@H](O)[C@@H]3[C@@H]4C(=O)N(C[C@@H]5CCCO5)C(=O)[C@@H]4CC[C@H]23)cc1`: the z-score in experiment [1] was -0.161; in experiment [2], 1.29 (inactive); in experiment [3], 0.0829 (inactive); in experiment [5] it was -0.0485 (inactive); in experiment [6] it was 0.293 (inactive); in experiment [7], 0.16 (inactive). The z-score in [8] is 0.0875 (inactive); in experiment [9], -0.631. For the same molecule, the composite z-score in [4] is -0.395 (inactive); in experiment [10], 0.0679.
For `COC(=O)[C@H](C)NC(=O)CC=C[C@@H](C)[C@@H]1C=C[C@H](O)[C@@H](CO)O1`, the z-score in [1] is -0.261; in experiment [2], 0.104 (inactive); in experiment [3] it was -0.543 (inactive); in [5], 0.25 (inactive); in [6], 0.253 (inactive); in experiment [7], 0.64 (inactive). Besides, the z-score was 0.384 (inactive) in [8] and -0.845 in experiment [9]. Further, the composite z-score in experiment [4] is -0.0763 (inactive); in experiment [10], 0.0623.
For the molecule `O=C1[C@H]2[C@H]3[C@H](O)[C@H](O)CC(=NO[C@@H]4O[C@H](CO)[C@@H](O)[C@H](O)[C@H]4O)[C@H]3CC[C@H]2C(=O)N1c1ccc(F)cc1F`, the z-score was 0.487 in experiment [1]; 0.191 (inactive) in experiment [2]; -0.141 (inactive) in experiment [3]; -0.377 (inactive) in [5]; -0.638 (inactive) in experiment [6]; 0.166 (inactive) in [7]. The figures for the z-score in [8] and in experiment [9] were -0.196 (inactive) and 0.371, respectively. In addition, the composite z-score was -1.08 (inactive) in experiment [4] and 0.394 in experiment [10].
Turning to `CC(CCC(=O)OC[C@H]1O[C@H](C#Cc2ccccc2)C=C[C@@H]1Oc1ccc(C)cc1)=NOC[C@@H](C)[C@H](OCc1ccccc1)C(C)C`, the z-score was 0.38 in [1]; 0.513 (inactive) in experiment [2]; 0.258 (inactive) in experiment [3]; -0.503 (inactive) in experiment [5]; -0.222 (inactive) in experiment [6]; 0.0786 (inactive) in [7]. Further, the results for the z-score in [8] and in [9] were -0.931 (inactive) and 0.306, respectively. Moreover, the composite z-score in [4] is 0.615 (inactive); in [10], -0.227.
Consider `COC(=O)[C@H](CCSC)NC(=O)CC=C[C@@H](C)CO`, for which the z-score in experiment [1] is -0.838; in experiment [2], 0.0957 (inactive); in [3], 0.311 (inactive); in experiment [5] it was -0.895 (inactive); in [6], 0.489 (inactive); in [7] it was -1.07 (inactive). Further, the results for the z-score in experiment [8] and in experiment [9] were -0.576 (inactive) and 0.475, respectively. Besides, the figures for the composite z-score in [4] and in experiment [10] were 0.521 (inactive) and 0.262, respectively.
